Source: PubChem
p53ts 32C kill: p53ts cell cytotoxicity, permissive temperature; hit rate 0.93% among 130,000; Potency, µM (highest dose often 46.1 µM), for inactives: top-dose activity change, negative = cytotoxicity, usual class: cytotoxic; AID 924; H1299-p53A138V at 32C, ATP luminescence viability, 24 h;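 further: 0% = DMSO and -100% = full killing by reference compound; nearly all actives have a fitted effect of over 55% in size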
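Viability by ATPlite luminescence after 24 h compound treatment (up to 46 uM) at the permissive 32C. Cells are H1299 carrying p53 A138V. Scale runs from DMSO basal to 100 uM tamoxifen as full kill; AC50 from Hill fits.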
FLuc inh: blocks Photinus pyralis firefly luciferase activity; Potency, µM (doses to about 57.1 µM), for the others: top-dose activity change, negative = inhibition, most hits filed as inhibitors; P08659; purified firefly luciferase, luminescence, 8 min; hit rate 2.2% among 72,000; further: on the % scale 0 is the no-effect control and ±100 the full control effect; nearly all actives have a fitted effect of over 40% in size
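Titration-based qHTS; buffer 50 mM imidazole pH 7.2, 50 mM KCl, 7 mM MgCl2, 10 uM ATP, 0.01% Tween 20, 0.05% BSA; luciferase/luciferin detector mix added after compound; 8 min, ambient; luminescence.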
Tau filament bind: binders of human tau filaments; P10636; recombinant tau filaments, thioflavin S fluorescence, 15 h; filaments grown with octadecylsulfate alongside compound; Potency, µM (highest dose often 57.1 µM), without a hit: at the top dose activity change, negative = inhibition; hit rate 2% among 71,000; AID 596;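 further: on the % scale 0 is the no-effect control and ±100 the full control effect; actives lower thioflavin S fluorescence by blocking filaments or displacing dye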
Target sequence (P10636 whole entry, looked up): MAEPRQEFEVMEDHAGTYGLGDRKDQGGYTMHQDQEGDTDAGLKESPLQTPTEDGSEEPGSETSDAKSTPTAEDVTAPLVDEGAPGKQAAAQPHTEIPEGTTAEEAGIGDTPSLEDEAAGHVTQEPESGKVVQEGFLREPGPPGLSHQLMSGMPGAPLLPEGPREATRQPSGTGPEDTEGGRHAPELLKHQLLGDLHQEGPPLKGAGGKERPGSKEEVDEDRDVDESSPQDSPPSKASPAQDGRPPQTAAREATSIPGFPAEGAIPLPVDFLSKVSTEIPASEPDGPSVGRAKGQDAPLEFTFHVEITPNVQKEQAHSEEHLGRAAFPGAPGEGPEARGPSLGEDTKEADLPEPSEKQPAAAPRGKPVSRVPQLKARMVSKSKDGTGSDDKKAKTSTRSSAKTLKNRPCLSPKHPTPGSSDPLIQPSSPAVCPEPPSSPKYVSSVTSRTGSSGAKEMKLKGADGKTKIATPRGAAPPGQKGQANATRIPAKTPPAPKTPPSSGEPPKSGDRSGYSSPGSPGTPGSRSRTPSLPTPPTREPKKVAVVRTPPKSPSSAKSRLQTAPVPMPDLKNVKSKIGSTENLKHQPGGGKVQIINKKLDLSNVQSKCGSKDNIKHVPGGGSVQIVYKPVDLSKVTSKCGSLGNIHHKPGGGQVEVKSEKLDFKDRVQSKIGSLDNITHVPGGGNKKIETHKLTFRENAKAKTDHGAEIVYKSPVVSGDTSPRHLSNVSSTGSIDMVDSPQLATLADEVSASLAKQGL
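ThS-based fibril read: tau 1 uM final, inducer ODS 30 uM final, 37 C for 15 h, ex 450/em 510 nm.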
Peg3 imprint: inducers of genomic imprint erasure in mouse ES cells; mouse ES Peg3-LacZ reporter, beta-gal luminescence, 40 h; Potency, µM (series often up to 60.7 µM), for the others: top-dose activity change, positive = activation, actives largely listed as activators; hit rate 0.02% among 110,000
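Imprint erasure is scored as LacZ activity from the silenced maternal Peg3 allele in feeder-free female ES cells cultured 40 h with LIF. Luminescence is normalized to in-plate negative controls and fitted to the Hill equation.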
p53ts 39C tox: cytotoxicity in p53ts cells at nonpermissive temperature | H1299-p53A138V viability at 39C, ATP luminescence, 24 h | Potency, µM (highest dose often 46.1 µM), without a hit: at the highest dose activity change, negative = cell killing, usual class: cytotoxic | hit rate 1.5% among 130,000; further: on the % scale 0 is the no-effect control and ±100 the full control effect; nearly all actives have a fitted effect of over 55% in size
* = called active by the depositor; ! = not active in a repeat; [ ] = another dose, or the depositor's remark. Sampled rows, rich in hits. Any-hit rate of the full collection: about 3.4%. The call rests on the fitted dose curve; in most records, active means well fitted curve in the direction sought with a large enough effect; inconclusive means small, poorly fitted or top-dose-only effect, or another doubt; inactive means no such curve, though single readings can be large; an effect the other way counts as inactive or inconclusive. Potency means the concentration at half of the fitted maximal effect.

Results for CCCSc1nc(C)c(-c2csc(C(C#N)=C3CCCC3)n2)cc1C#N ?
p53ts 32C kill: -3%; FLuc inh: 0%; Tau filament bind: 16µM*; Peg3 imprint: -14%; p53ts 39C tox: 5%

What do the screens show for `O=C(Nc1nc2ccc(F)cc2s1)c1nc(S(=O)(=O)Cc2ccccc2F)ncc1Cl`?
p53ts 32C kill: 10µM*; Peg3 imprint: -67%[10.9 µM]; p53ts 39C tox: 5µM*

What do the screens show for `COC(=O)c1ccc(NS(=O)(=O)c2ccc3[nH]c4c(c3c2)CCCC4)cc1`?
p53ts 32C kill: 1%

How did COC(=O)c1ccc2c(c1)NC(=O)C(N1CCCC1)S2 (configuration not stated) do in these assays?
p53ts 32C kill: 4%; FLuc inh: -6%; Tau filament bind: 0%; Peg3 imprint: -8%; p53ts 39C tox: -8%

How did COc1ccc(OC)c([C@H]2Nc3ccccc3NC3=C2C(=O)CC(C)(C)C3)c1Br do in these assays?
FLuc inh: -8%[11.4 µM]; Tau filament bind: -29%

How did Cc1cc(C(=O)COC(=O)CN(C)S(=O)(=O)c2ccc(Cl)cc2)c(C)n1CC1CCCO1 (configuration not stated) do in these assays?
p53ts 32C kill: -5%; FLuc inh: -13%; Tau filament bind: -4%; Peg3 imprint: -7%; p53ts 39C tox: -11%

How did Cc1cc(C(=O)CN2C(=O)NC3(CCCc4ccccc43)C2=O)c(C)n1Cc1cccs1 (configuration not stated) do in these assays?
p53ts 32C kill: -7%; FLuc inh: 13µM*; Tau filament bind: 53%; Peg3 imprint: -22%; p53ts 39C tox: -6%

What do the screens show for `O=C(Nc1ccc(Br)cn1)c1ccc2nccnc2c1`?
p53ts 32C kill: -22%; FLuc inh: -19%; Tau filament bind: 16µM*; Peg3 imprint: -41%; p53ts 39C tox: -27%

Results for CC1CCc2onc(C(=O)N3CCN(c4cccc(Cl)c4)CC3)c2C1 (configuration not stated) ?
p53ts 32C kill: -1%; Peg3 imprint: -9%[10.9 µM]; p53ts 39C tox: 4%

How did CCc1ccc(-n2nc(CO)c(C(=O)NC)n2)cc1 do in these assays?
p53ts 32C kill: inconclusive; Peg3 imprint: -6%[10.9 µM]; p53ts 39C tox: 16µM*

Results for COc1ccc(CCNC(=O)C2CCC(CNc3c(N4CCCC4)c(=O)c3=O)CC2)cc1OC (configuration not stated) ?
p53ts 32C kill: 11%; p53ts 39C tox: 1%

Results for Cc1ccc(S(=O)(=O)c2c(N)n(/N=C/c3ccco3)c3nc4ccccc4nc23)cc1C ?
p53ts 32C kill: 7%; FLuc inh: 1%; Tau filament bind: 16µM*; Peg3 imprint: -11%; p53ts 39C tox: -6%

How did CCCCCOc1ccccc1CN1C(=O)C(=O)c2cc(C)ccc21 do in these assays?
p53ts 32C kill: 1%; Peg3 imprint: 17%[10.9 µM]; p53ts 39C tox: 13µM*

How did O=C(/C=C/c1ccc(F)cc1)Nc1nc2n(n1)C(c1ccc(Cl)cc1)C=C(c1ccccc1)N2 (configuration not stated) do in these assays?
p53ts 32C kill: 3%; Peg3 imprint: -5%[10.9 µM]; p53ts 39C tox: -6%

What do the screens show for `Cc1ccc(-n2nc3ccc(N)cc3n2)cc1`?
p53ts 32C kill: 7.9µM*; FLuc inh: 2µM*; Tau filament bind: 13µM*; Peg3 imprint: -56%; p53ts 39C tox: 7.9µM*

Results for CCCCNc1cc(NC2CCCCC2)c2c3c(onc13)-c1ccccc1C2=O ?
p53ts 32C kill: 8%; Peg3 imprint: -7%[10.9 µM]; p53ts 39C tox: inconclusive

How did Cc1cccc(CSc2ncc(Cl)c(C(=O)Nc3nc4ccc(F)cc4s3)n2)c1 do in these assays?
p53ts 32C kill: 15%; Peg3 imprint: 20%[10.9 µM]; p53ts 39C tox: -25%

How did Cc1ccc(CCNS(=O)(=O)c2ccc3c(c2)CC(C)N3C(=O)C2CCC2)cc1 (configuration not stated) do in these assays?
p53ts 32C kill: 9%

How did COc1ccc(OC)c(NC(=O)C2CCC(CNc3c(N4CCC(C)CC4)c(=O)c3=O)CC2)c1 (configuration not stated) do in these assays?
p53ts 32C kill: 7%; FLuc inh: 0%; Tau filament bind: 3.2µM*; Peg3 imprint: -20%; p53ts 39C tox: 7%

How did Cc1ccccc1N=C1Nc2ccccc2CS1 do in these assays?
p53ts 32C kill: inconclusive; FLuc inh: 25µM*; Tau filament bind: 9%; Peg3 imprint: -75%; p53ts 39C tox: inconclusive

What do the screens show for `COC(=O)c1c(C)oc2ccc(N(C(=O)Oc3ccccc3)S(=O)(=O)c3ccc(C(C)(C)C)cc3)cc12`?
p53ts 32C kill: 2%; Peg3 imprint: -19%[10.9 µM]; p53ts 39C tox: 0%

What do the screens show for `CCc1ccc2oc(-c3cc(N=Cc4cccc(OC)c4O)ccc3O)nc2c1`?
p53ts 32C kill: 10µM*; FLuc inh: 1.3µM*; Tau filament bind: 13µM*; Peg3 imprint: -73%; p53ts 39C tox: 10µM*

What do the screens show for `CCCn1c(-c2ccc(F)cc2)nc2c(NCCN(C)C)nc(C)nc21`?
p53ts 32C kill: -3%; Tau filament bind: -6%; Peg3 imprint: -10%; p53ts 39C tox: 8%

What do the screens show for `NCC1OC(n2cnc3c(=O)[nH]c(N)nc32)C(O)C1O` (configuration not stated)?
p53ts 32C kill: 0%; Peg3 imprint: 15%; p53ts 39C tox: 2%

How did COc1cccc(NC(=O)CNC(=O)c2ccccc2)c1 do in these assays?
p53ts 32C kill: 0%; FLuc inh: 0%; Tau filament bind: 10%; Peg3 imprint: -15%; p53ts 39C tox: 6%

Results for COc1ccc(OCC(O)Cn2c(=N)n(CCN3CCCCC3)c3ccccc32)cc1 (configuration not stated) ?
p53ts 32C kill: -28%; FLuc inh: 1%; Tau filament bind: 18%; Peg3 imprint: -23%; p53ts 39C tox: 13µM*!

How did Cc1ccc(-c2cc(C(=O)Nc3c(C#N)cnn3C)no2)cc1 do in these assays?
p53ts 32C kill: inconclusive; FLuc inh: 13µM*; Tau filament bind: -1%; Peg3 imprint: -27%; p53ts 39C tox: inconclusive

Results for CCc1ccc(NC(=O)Cn2c(=O)n(-c3ccc(OC)cc3)c(=O)c3ccc(C(=O)NCc4ccc(C)cc4)cc32)cc1 ?
p53ts 32C kill: 10µM*; Peg3 imprint: -6%[10.9 µM]; p53ts 39C tox: 3.2µM*

Results for Cc1cc(C)c(NC(=O)Cn2c(=O)n(Cc3ccc(C(=O)NCc4ccc5c(c4)OCO5)cc3)c(=O)c3ccccc32)c(C)c1 ?
p53ts 32C kill: inconclusive; Peg3 imprint: -29%[10.9 µM]; p53ts 39C tox: 5µM*

Results for COc1ccc(-c2nc3sc(CCNC(=O)C(=O)Nc4cc(F)ccc4F)c(C)n3n2)cc1 ?
p53ts 32C kill: 4%; Peg3 imprint: -8%[10.9 µM]; p53ts 39C tox: -10%

Results for CCN(C(=O)CSc1nc(-c2ccc(C(C)C)cc2)no1)c1ccccc1 ?
p53ts 32C kill: -6%; Peg3 imprint: 6%[10.9 µM]; p53ts 39C tox: -7%

Results for COCCCNC(=O)c1c(NC(=O)c2nc(S(C)(=O)=O)ncc2Cl)sc2c1CCCC2 ?
p53ts 32C kill: 11%; Peg3 imprint: -30%[10.9 µM]; p53ts 39C tox: inconclusive

How did Cc1c(C(=O)N2CCN(c3ccc(F)cc3)CC2)sc2nc3n(c(=O)c12)CCC3 do in these assays?
p53ts 32C kill: -7%; Peg3 imprint: -12%[10.9 µM]; p53ts 39C tox: -13%
